# Measurements as given in PubChem BioAssay AID485364 (National Center for Advancing Translational Sciences (NCATS), 2010).
# “And” between values parts separate entries of the source, which are not always exact repeats. Equal entries are not always repeated. About 11,000 (3.1%) of roughly 360,000 compounds were called active. A call without a number means that no potency is given here. Another 4% or so got no clear call; they are omitted. The call rests on the fitted dose curve; in most records, active means well fitted inhibition curve with a large enough effect; inconclusive means small, poorly fitted or top-dose-only effect; inactive means no such curve, though single readings can be large or run the other way. The full list was thinned out, with actives kept by preference. The source holds several records for some structures; these can differ, active in one and inactive in another.
# Target: Schistosoma mansoni thioredoxin glutathione reductase (TGR) (UniProt Q962Y6)
# Test: qHTS Assay for the Inhibitors of Schistosoma Mansoni Peroxiredoxins; further: nearly all actives have a fitted effect of over 60% in size
# Settings: purified TGR, DTNB reduction, TNB absorbance 405 nm; series mostly up to 114 µM
# Method in brief: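 Kinetic colorimetric format: TGR-catalysed, NADPH-driven DTNB reduction monitored via TNB absorbance. Enzyme dispensed at 20 nM; compound exposure 15 min at room temperature before reaction start.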
# Potency means the concentration at half of the fitted maximal effect.
row,SMILES,Potency
1,CCc1ccccc1N1C(=O)CN(S(=O)(=O)CC)CC1(C)C(=O)NC1CCCCC1 (configuration not stated),inactive
2,Cc1cccc(NC(=O)c2ccc([N+](=O)[O-])o2)c1,31.6 µM (active)
3,COc1cc(NS(=O)(=O)c2ccc(NC(=O)c3ccc(S(=O)(=O)N4CCCCC4)cc3)cc2)ncn1,inactive
4,COc1ccc(-c2onc(C)c2C)cc1S(=O)(=O)NCCc1ccccc1,inactive
5,Cc1ccc(C(=O)N/C(=C\c2ccco2)C(=O)NC2CCS(=O)(=O)C2)cc1 (configuration not stated),31.6 µM (active)
6,O=c1c2ccccc2oc2nc(C3CCCCC3)n(Cc3ccco3)c(=O)c12,inactive
7,COc1ccccc1CNC(=O)c1ccc(-n2c(C)cc3c2CCCC3)cc1,inactive
8,C#CCOCCOCCOCCNc1nc(N2CCN(C(=O)[C@H](Cc3ccc(O)cc3)n3cc(C(N)CC(C)C)nn3)CC2)nc(N2CCN(C(=O)[C@H](CCC(=O)O)n3cc(C(N)[C@H](C)CC)nn3)CC2)n1 (some centres not stated),inactive
9,COc1ccc(CCN2C(=O)c3oc4cc(C)cc(C)c4c(=O)c3C2c2ccccc2F)cc1OC (configuration not stated),inactive
10,CC(CNC(=O)c1nnc(Cc2cccc(F)c2)o1)c1ccccc1 (configuration not stated),inactive
11,Cc1ccc(OCC(=O)Nc2ccccc2C(=O)NC2CC2)cc1,inactive
12,CCCCCC(O)(CCN1CCCCC1)c1ccccc1 (configuration not stated),31.6 µM (active)
13,O=C(Nc1ccccc1)O/N=C1\CCCCC1c1ccc([N+](=O)[O-])cc1[N+](=O)[O-] (configuration not stated),inactive
14,CCOc1ccc(CNC(=O)CCc2c(C)nn(-c3ccc(N4CCCCC4)nn3)c2C)cc1,inactive
15,COc1ccccc1NC(=O)c1oc2ccccc2c1NC(=O)C(C)C,inactive
16,COc1ccc(CC(=O)Nc2nnc3n2CCS3)cc1OC,inactive
17,O=C(CNc1ccc(F)cc1F)NC(=O)NCc1ccco1,28.2 µM (active)
18,COc1ccc(NC(=O)CSc2nccn2C2CCCC2)cc1OC,inactive
19,Cc1cc(C)nc(SCc2nnc(SCC(=O)Nc3ncc(C)s3)n2Cc2ccco2)n1,inactive
20,CCOc1ccc(C(C)NC(=O)CN2C(=O)NC3(CCCCC3)C2=O)cc1OCC (configuration not stated),inactive
21,Cc1ccc(N2C(=O)CC(Nc3cccc4ccccc34)C2=O)cc1 (configuration not stated),22.4 µM (active)
22,CCOc1ccccc1N(C)C(=O)c1cc2c(s1)-c1ccccc1OC2,inactive
23,CCCCNC(=O)C1CCCN(c2nnc(C)c3c(C)n(-c4ccc(Cl)cc4)nc23)C1 (configuration not stated),inactive
24,COc1cc(C(=O)NC(=S)NCc2ccco2)cc(OC)c1OC,inactive
25,COc1ccccc1/C=C/C(=O)NC(=S)N1CCOCC1,inactive
26,Fc1ccccc1Oc1ncnc2c1oc1ccccc12,inactive

row,SMILES,Potency
1,COc1ccc(Cl)cc1C(=O)NNC(=S)NC(=O)/C=C/c1ccco1,inactive
2,C=CCn1c(CNC(=O)c2ccco2)nnc1SCC(=O)c1ccc(OC)cc1,inactive
3,COc1ccc(-c2nc3ccccc3c(=O)n2CCc2ccc(O)cc2)cc1,inactive
4,CN1C(=O)/C(=C\c2cc(Br)cs2)c2ccccc21,inactive
5,O=C(C1=C[C@H](c2ccc(C(F)(F)F)cc2)C[C@H](OCc2ccc(CO)cc2)O1)N1CCN(Cc2ccccc2)CC1,28.2 µM (active)
6,CCOc1ccc(C(=O)c2cn(Cc3ccc(F)cc3)c3ccc(F)cc3c2=O)cc1,inactive
7,CC(C)(C)c1ccc(/C=C/C(=O)NC2CCS(=O)(=O)C2)cc1 (configuration not stated),inactive
8,C/C(=N/NC(=O)CC(=O)N/N=C(\C)c1ccc([N+](=O)[O-])cc1)c1ccc([N+](=O)[O-])cc1,inactive
9,S=C(NCC1CCCO1)N1CCN(c2ccc(Cl)c(Cl)c2)CC1 (configuration not stated),inactive
10,Cn1c(NN)nc2sc3c(c2c1=O)CCC3,inactive
11,Cc1ccc(C(=O)Cn2cc([N+](=O)[O-])nc2C)cc1,inactive
12,COc1ccc(-c2c(C)c3ccc(O)c(CN4CCN(C)CC4)c3oc2=O)cc1OC,inactive
13,CCn1cc2nc(SCc3ccccc3Cl)n(CCc3ccccc3)c(=O)c2n1,inactive
14,CN(Cc1ccccc1)C(=O)c1cn(C)c2ccc(S(=O)(=O)N(C)C3CCCCC3)cc2c1=O,inactive
15,CCSc1nc(O)c(C(c2cccc(OC)c2)c2c(O)nc(SCC)[nH]c2=O)c(=O)[nH]1,5.01 µM (active)
16,CCOC(=O)c1ccc(-n2c(CCC(=O)O)ccc2-c2ccccc2)cc1,28.2 µM (active) and 50.1 µM (active)
17,CCOC(=O)Nc1ccc2c(c1)N(C(=O)CCN1CCN(CCO)CC1)c1ccccc1CC2,inactive
18,COc1ccc(C(=O)COC(=O)CNC(=O)c2cccs2)cc1Br,inactive
19,CC(=O)c1ccc(NS(=O)(=O)c2ccc(-c3cc(C)no3)s2)cc1,inactive
20,CC(=O)Nc1ccc(N2C(=O)C3C4C=CC(CC4)C3C2=O)cc1 (configuration not stated),inactive
21,COc1ccc(S(=O)(=O)NCC(c2ccc(N(C)C)cc2)N2CCc3ccccc32)cc1OC (configuration not stated),inactive
22,CCOC(=O)c1c(C)oc2nc(C)nc(N3CCN(c4ccc(OC)cc4)CC3)c12,inactive
23,COc1ccc(Cl)cc1-n1c(CCC(=O)O)ccc1-c1ccc(C)cc1,39.8 µM (active)
24,Cc1c(Cl)cccc1NC(=O)CSc1ccc(-c2cccnc2)nn1,inactive
25,COC(=O)c1ccc(OC(=O)c2cnccn2)cc1,56.2 µM (active)
26,Cc1ccc(S(=O)(=O)CC(=O)NC(C)c2ccccc2)cc1 (configuration not stated),inactive

row,SMILES,Potency
1,CCOc1ccc(C(=O)CCC(=O)Nc2ccncc2)cc1,inactive
2,COc1ccc(-c2nc(Cn3c(=O)cc(C)c4c(C)nn(-c5ccccc5)c43)c(C)o2)cc1OC,inactive
3,CCOC(=O)c1ccc(COC(=O)CCc2nc(-c3ccccc3)c(-c3ccccc3)o2)cc1,inactive
4,CCN(CCCNC(=O)Cn1ncc2c([nH]c3ccccc32)c1=O)c1cccc(C)c1,inactive
5,CCCCn1c(N)c(N(CC)C(=O)c2ccccc2C(F)(F)F)c(=O)[nH]c1=O,inactive
6,Cc1ccc(NC(=O)CSc2nc3ccccc3c3nc(CCn4cncc4C)nn23)cc1F,inactive
7,COc1ccc(NC(=O)c2sc3nc[nH]c(=O)c3c2C)cc1,inactive
8,O=C(c1ccc2c(c1)N(Cc1ccccc1F)C(=O)c1ccccc1S2(=O)=O)N1CCOCC1,inactive
9,COCCNC(=O)CSc1nc(-c2ccccc2)[nH]c1-c1ccc(C)cc1,inactive
10,Cc1ccc(CNS(=O)(=O)c2ccc(C(=O)N(C)C)s2)cc1,inactive
11,Cc1ccc(Cl)cc1NC(=O)CCC(=O)N1CC(C)Sc2ccccc21 (configuration not stated),inactive
12,Cn1c(SCC(=O)Nc2nccs2)nnc1-c1cccnc1,inactive
13,COc1ccc(SC[C@H](Cc2ccccc2)N2CCN(CCc3ccccc3)CCC2=O)cc1,17.8 µM (active)
14,O=C(Nc1ccc(N2CCOCC2)cc1)c1ccc2c(c1)OCO2,inactive
15,COc1ccc(C2C3=C(CCCC3=O)N(CC(=O)O)C3=C2C(=O)CCC3)cc1,inactive
16,Cc1ccc(S(=O)(=O)n2nc(-c3ccc(Cl)cc3)nc2NCc2ccccc2)cc1,inactive
17,Cc1ccccc1-c1nc(CS(=O)(=O)CC(=O)NC(C)c2ccccc2)c(C)o1 (configuration not stated),inactive and 39.8 µM (active)
18,O=c1c2ccccc2n(Cc2cccc(Cl)c2)c(=O)n1Cc1ccccc1,inactive
19,COc1ccccc1NC(=O)CSc1nnc(-c2ccoc2C)n1CCc1ccccc1,inactive
20,Cc1nn(Cc2ccc(F)cc2)c(C)c1NC(=O)c1cc(CC(C)C)on1,inactive
21,COc1cc(Cl)c(C)cc1NC(=O)CSc1nnc(-c2ccco2)n1CC(C)C,25.1 µM (active)
22,COc1ccccc1NC(=O)c1cc(Cl)nnc1Cl,inactive
23,Cn1c(SCC(=O)c2cccs2)nnc1-c1ccco1,44.7 µM (active)
24,COc1cccc(CSc2nc3nc(C)cc(C)n3n2)c1,inactive
25,O=C(Nc1ccccc1)/C(=C\c1ccco1)NC(=O)c1ccco1,10 µM (active)
26,CCOC(=O)N1CCN(C(c2cccnc2)c2ccc3cccnc3c2O)CC1 (configuration not stated),0.316 µM (active)

row,SMILES,Potency
1,Cc1ccc(CNC(=O)CCc2c(C)nc3nc(CNC(=O)OC(C)(C)C)nn3c2C)cc1,inactive
2,O=C(NCC(=O)N1CCN(c2ccccc2F)CC1)c1cccs1,inactive
3,CCNCCC(=O)N1c2ccccc2Sc2ccc(NC(=O)OCC)cc21,inactive
4,CCCC12CN3CC(C)(CN(C1)C3c1ccccc1Cl)C2=O (configuration not stated),inactive
5,Oc1ccc(CNc2ccccc2O)cc1,20 µM (active)
6,COc1ccc(NC(=S)Nc2ccccc2Cl)cn1,20 µM (active)
7,NC(=O)C1CCN(C(=O)/C(=C/c2ccco2)NC(=O)c2ccccc2)CC1,inactive
8,Cc1oc2ccc(O)c(CN3CCC(C)CC3)c2c1C(=O)Nc1ccccc1,inactive
9,Cc1cc(C)n2nc(CNS(=O)(=O)c3c(F)c(F)c(F)c(F)c3F)nc2n1,17.8 µM (active)
10,COc1ccccc1N1CCN(C(CNC(=O)Oc2ccccc2)c2cccnc2)CC1 (configuration not stated),inactive
11,Cc1ccccc1-c1nc2scc(CCNC(=O)C(=O)Nc3ccc(F)cc3F)n2n1,inactive
12,O=C(c1ccc2c(c1)N(Cc1ccccc1)C(=O)c1ccccc1S2(=O)=O)N1CCCC1,inactive
13,Cc1cc(OCC(=O)NCC2(N(C)C)CCCCC2)cc(C)c1Cl,inactive
14,C[C@H]1CCC(=O)N([C@H](CSc2ccccc2)Cc2ccccc2)CC1,inactive
15,COc1cc(C(=O)Nc2ccc(-n3c(C)nc4ccccc4c3=O)cc2)cc(OC)c1OC,inactive
16,O=S(=O)(c1ccc(C2CCCCC2)cc1)N1CCN(c2ccc(Cl)c(Cl)c2)CC1,inactive
17,CCOc1ccc(C(=O)c2cn(Cc3ccccc3OC)c3ccc(F)cc3c2=O)cc1,inactive
18,CCN(CC)S(=O)(=O)c1nnc(NC(=O)COc2ccccc2Cl)s1,inactive
19,C=Cn1c(C(=O)O)ccc1-c1ccc(OC)cc1,inactive
20,COc1ccc2[nH]c3c(c2c1)CCN(C(=O)CCC1CCCC1)C3c1ccc(F)cc1 (configuration not stated),inactive
21,CCc1ccc(CN(C)C(=O)CCc2nnc(-c3ccc(-c4ccccc4)cc3)o2)nc1,35.5 µM (active)
22,O=C(CSc1ncc(S(=O)(=O)c2ccc(Br)cc2)c(=O)[nH]1)Nc1ccc2c(c1)OCCO2,inactive
23,CN(C)c1nc(N(C)C)nc(N(C#N)CCCl)n1,1 µM (active)
24,COc1ccc(NC(=O)/C(Cl)=C(/Cl)S(=O)Cc2ccc(C)cc2)cn1 (configuration not stated),inactive
